“And” between values parts separate entries of the source, which are not always exact repeats. Identical values can stand only once. The campaign covered roughly 230,000 compounds. About 310 (0.13%) were called active. Entries that show only a call come without a potency. Inconclusive results (about 2%) are left out. The sample as a whole holds a higher share of actives than the screen did. A number with no mark means an inactive call. Calls come from the whole dose curve; as a rule, active = well fitted activation curve with a large enough effect; inconclusive = small, poorly fitted or top-dose-only effect; inactive = no such curve, though single readings can be large or run the other way.
Assay: qHTS Multiplex Assay to Identify Dual Action Probes in a Cell Model of Huntington: Cytoprotection (ATP); note: nearly all actives have a fitted effect of over 45% in size;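 for cytoprotection (ATP increase): toxic huntingtin expression switched on by the ecdysone agonist tebufenozide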
Conditions: PC12 HTT-Q103 induced, ATP luminescence, 40 h; series mostly up to 56.4 µM
Description: NIH Chemical Genomics Center [NCGC]
NIH Molecular Libraries Probe Production centers Network [MLPCN]
Assay Submitter (PI): Wei Zheng
Huntington's disease is a neurodegenerative disorder caused by a trinucleotide repeat expansion in Exon 1 of the Huntingtin gene. The CAG trinucleotide encodes glutamine and polyglutamine expansions cause cell death in selective areas of the brain. Huntington polyglutamine repeats have the tendency to form aggregates which are observable in later stages of the disease. The exact nature of the aggregates, whether toxic, protective, or insignificant, is unclear.
A stable PC12 cell line containing a gene fusion of Exon 1 of the Huntingtin gene linked to GFP under the control of the inducible ecdysone promoter were used as the cell-based model of Huntington Disease for high throughput screening. Exon 1 of the Huntingtin gene contained an expansion of 103 polyglutamines (Q103) which, when expressed, caused cell death and distinct, bright GFP aggregates. The amount of cell death and the size and intensity of GFP aggregates increased over time and induction level. The cell death were quantified with a measurement of ATP content in the cells. A maximal 40-50% of cell death was observed when the Huntington gene was induced in this cell line.
We optimized this assay in a homogeneous 1536 well format. A quantitative high throughput screen (qHTS) was conducted on the PC12 cells which were induced to express the toxic fusion construct. Small molecules which prevented cell death were identified by using a luminescent ATP quantification method (Perkin Elmer's ATPlite).
PC12 cells stably containing a construct with an ecdysone inducible promoter expressing GFP fused to the exon 1 of HTTQ103 (Huntington protein which containing a 103 ployglutamine expansion) were used.
NCGC Assay Protocol Summary:
Sequence, Parameter, Description
1, Reagent, 5 uL 1500 cells/well 1536 TC treated White clear bottom plate
2, Compound, 23 nL Tebufenozide inducer (100 nM final) to all columns
3, Compound, 23 nL 40 uM to 0.5 nM Libraries
5, Reagent, 5 ul ATPLite cell death assay reagent
6, Detector, 4 sec integration with a Viewlux Luminescent
Media consisted of phenol red free DMEM + 5% equine serum (Hyclone # SH30072.03 ), 5% supplemented Bovine Calf Serum (Hyclone # SH30074.03 ), 1x pen/strep, no G418
Control columns: 1 = DMSO, 2= 2 uM teb dilns (1:1), 4 = 100 nM Teb inducer. Sample columns received 100 nM Teb.
Potency is the fitted concentration of half-maximal effect.

SMILES | Potency | cytoprotection (ATP increase)
CC(C)(O)/C=C\C(=O)[C@](C)(O)[C@H]1[C@H](O)C[C@]2(C)[C@@H]3CC=C4[C@@H](C=C(O)C(=O)C4(C)C)[C@]3(C)C(=O)C[C@@]12C | 5.01 µM (active) | –
CC(C)(O)[C@H]1[C@H]2OC(=O)[C@@H]1[C@]1(O)C[C@H]3O[C@]34C(=O)O[C@H]2[C@]14C | – | inactive
C[N+]1(C)C2CC(OC(=O)C(CO)c3ccccc3)CC1[C@@H]1O[C@H]21 (some centres undefined) | – | 17.6% [at 1.9 µM] and 4.91% [at 1.9 µM]
CC1=CC(=O)C2=C(C)C[C@H](O)[C@@H]3[C@@H](OC(=O)[C@H]3C)[C@H]12 | – | inactive

From PubChem BioAssay AID1471 (National Center for Advancing Translational Sciences (NCATS), 2008)
